“And” between values parts separate entries of the source, which are not always exact repeats. Identical values can stand only once. The whole screen tested about 1,300 compounds, of which about 1,000 (77%) were called active. Not shown: some 7% with an inconclusive outcome. Calls come from the whole dose curve; as a rule, active = well fitted inhibition curve with a large enough effect; inconclusive = small, poorly fitted or top-dose-only effect; inactive = no such curve, though single readings can be large or run the other way. The set was probably picked from earlier hits. The list shows a part of the results.
assay: qHTS of small molecules that selectively kill Giardia lamblia: Hit Validation.;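 note: viability measured as ATP content by luminescence so killing lowers signal; trophozoites exposed to compounds for 48 h anaerobically at 37 °C; nearly all actives have a fitted effect of over 65% in size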; conditions: Giardia lamblia trophozoite viability, dose-response; series mostly up to 38.3 µM; activity change, negative = killing: at the top concentration
Summary of the method: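 Viability, read as ATP luminescence: trophozoites at 100 cells/well, compound added, 48 hrs anaerobic at 37 deg C, then 15-30 min room-temperature development before reading.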
% is set by controls: 0 for no effect and ±100 for the full control effect; potency is the fitted concentration of half-maximal effect.

Row | Structure (SMILES) | activity change, negative = killing | Potency
1 | O=C(c1cc(Cl)ccc1Cl)N1CCN(Cc2ccccc2)CC1 | 13.9% (inactive) | –
2 | O=C(Nc1ccc(S(=O)(=O)N2CCOCC2)cc1)c1ccc([N+](=O)[O-])o1 | – | 1.45 µM (active)
3 | Cc1ccc(C2=NCCn3c2c2ccc([N+](=O)[O-])cc2[n+]3[O-])cc1 | – | 1.3 µM (active)
4 | Cc1c(C(=O)c2ccc(Cl)cc2[N+](=O)[O-])c2ccccn2c1CCC#N | – | 0.41 µM (active)
5 | COCCn1c(C)cc(C(=O)COc2ccc(C)nc2[N+](=O)[O-])c1C | – | 0.918 µM (active)
6 | O=[N+]([O-])c1cc(S(=O)(=O)Nc2cccc(Cl)c2)ccc1N/N=C/c1ccc(N2CCOCC2)cc1 | – | 6.5 µM (active)
7 | COc1ccc(NC(=O)c2ccc([N+](=O)[O-])cc2[N+](=O)[O-])c(OC)c1 | – | 10.3 µM (active)
8 | Cc1cnc([N+](=O)[O-])n1CCOC(=O)NC(=O)c1ccc(C(F)(F)F)cc1 | – | 0.259 µM (active)
9 | O=C(NCc1ccc(Cl)cc1)C1CCC(CNS(=O)(=O)c2ccccc2)CC1 (stereo unspecified) | 7.82% (inactive) | –
10 | C(=NN1CCCCCC1)c1ccc2ccccc2n1 | – | 1.03 µM (active)
11 | O=C(NCC1CCCO1)c1ccc([N+](=O)[O-])o1 (stereo unspecified) | – | 1.16 µM (active)
12 | O=C(CNc1ccccc1)N/N=C/c1ccc([N+](=O)[O-])o1 | – | 1.03 µM (active)
13 | COc1ccc(OC)c2c(C)c(C)[nH]c12 | 1.8% (inactive) | –
14 | COc1ccc(N(CC(=O)N/N=C/c2cccc(OC)c2OC)S(=O)(=O)c2ccccc2)cc1 | -8.54% (inactive) | –
15 | CC(=O)CSc1ccc(-c2nc3cc(C)c(C)cc3[nH]2)cn1 | – | 2.05 µM (active)
16 | CN(C)c1ccc(N=Nc2ccccc2C(=O)O)cc1 | – | 0.29 µM (active)
17 | CC1(C)Oc2ccc3ccc(=O)oc3c2C(/C=N/O)C1=O (stereo unspecified) | 5.31% (inactive) | –
18 | Cc1cnc(N=Nc2ccccc2)[nH]1 | – | 9.18 µM (active)
19 | Cc1ccc(-c2nc(-c3ccccc3)no2)c(Cl)c1 | – | 1.63 µM (active)
20 | O=c1cccc(-c2ccccc2)[nH]1 | -19.2% (inactive) | –
21 | O=C(NC1CCCCC1)c1ccc([N+](=O)[O-])o1 | – | 1.63 µM (active)
22 | O=C(c1ccc([N+](=O)[O-])o1)N1CCOCC1 | – | 1.83 µM (active)
23 | CC(C)C[C@H](NC(=O)c1[nH]cnc1C(=O)N[C@H](C)c1ccccc1)C(=O)OCc1ccccc1 | -11.2% (inactive) | –

Row | Structure (SMILES) | activity change, negative = killing | Potency
24 | O=C(CC12CC3CC(CC(C3)C1)C2)N/N=C/c1ccc([N+](=O)[O-])o1 | – | 0.918 µM (active)
25 | COc1ccccc1C1C([N+](=O)[O-])=CC([N+](=O)[O-])=CN1C (stereo unspecified) | – | 2.59 µM (active)
26 | CSCCC(NC(=O)OC(C)(C)C)C(=O)Oc1ccc2c(=O)c(-c3ccc4c(c3)OCCO4)coc2c1 (stereo unspecified) | – | 1.03 µM (active)
27 | CC(C)(C)c1cc(C(=O)N/N=C/c2ccncc2)n[nH]1 | 16.6% (inactive) | –
28 | CCS(=O)(=O)Nc1cccc(C2=NN(S(=O)(=O)c3ccc(C)cc3)C(c3ccco3)C2)c1 (stereo unspecified) | 3.24% (inactive) | –
29 | Clc1ccc2c(N/N=C/c3ccc(Br)cc3)ccnc2c1 | – | 0.516 µM (active)
30 | CCOC(=O)C1=C(C)N=c2s/c(=C/c3cccc([N+](=O)[O-])c3O)c(=O)n2C1c1ccccc1 (stereo unspecified) | – | 2.31 µM (active)
31 | COc1ccc(C(=O)Nc2ccc3[nH]ccc3c2)cc1 | – | 0.41 µM (active)
32 | Cc1cc(C)cc(OCC(=O)N/N=C/c2ccc([N+](=O)[O-])o2)c1 | – | 0.579 µM (active)
33 | O=C(NNC(=O)c1ccc([N+](=O)[O-])o1)c1ccccc1 | – | 0.516 µM (active)
34 | O=[N+]([O-])c1c(Nc2ccc(Br)cc2)ccc2nonc12 | – | 2.9 µM (active)
35 | C[C@H]1CN=C(N(C)C)N1CCC1CCCC1 | 2.7% (inactive) | –
36 | Cc1ccc(C(CC(=O)O)NC(=O)c2ccc(S(=O)(=O)N3CC(C)OC(C)C3)cc2)cc1 (stereo unspecified) | -5.13% (inactive) | –
37 | NC(=O)c1ccsc1NC(=O)c1ccc(N2CCCC2=O)cc1 | – | 2.59 µM (active)
38 | O=[N+]([O-])c1ccc(O/N=[N+](\[O-])N2CCCCC2)c([N+](=O)[O-])c1 | – | 5.16 µM (active)
39 | O=C1c2ccccc2C(=O)C1c1ccc2ccccc2n1 | – | 1.16 µM (active) and 1.63 µM (active)
40 | Cc1cc(C(=O)COc2cccnc2[N+](=O)[O-])c(C)n1-c1ccccc1 | – | 0.365 µM (active)
41 | CCc1ccccc1NC(=O)CSc1ccsc1[N+](=O)[O-] | – | 2.31 µM (active)
42 | O=C(Cc1csc(Nc2nc(=S)[nH]c3ccccc23)n1)NCCCN1CCN(c2ccccc2F)CC1 | – | 14.5 µM (active)
43 | Cc1cc(C(=O)N/N=C/c2ccc(O)c([N+](=O)[O-])c2)n[nH]1 | – | 6.5 µM (active)
44 | COc1ccc(C2=NCCn3c2c2ccc(C(F)(F)F)cc2[n+]3[O-])cc1 | – | 0.0729 µM (active)
45 | O=C1NCCN1c1ncc([N+](=O)[O-])s1 | – | 0.103 µM (active)
46 | Cc1onc(-c2ccccc2)c1C(=O)N/N=C/c1ccc([N+](=O)[O-])c(O)c1 | – | 3.26 µM (active)

Row | Structure (SMILES) | activity change, negative = killing | Potency
47 | CCOc1ccc(-n2c(C)c(C(C)=O)c3cc(O)ccc32)cc1 | 5.94% (inactive) | –
48 | CCOC(=O)C1=C(C)NC(=O)NC1c1ccc([N+](=O)[O-])o1 (stereo unspecified) | – | 1.16 µM (active)
49 | CCN(CC)CC(=O)c1c(C)n(C)c2ccc(OC)cc12 | 0.629% (inactive) | –
50 | O=C(Nc1ccccc1Cl)c1ccc([N+](=O)[O-])o1 | – | 1.3 µM (active)
51 | CN(Cc1cccc(Cl)c1)C(=O)C1CCC(=O)N(C2CC2)C1 (stereo unspecified) | -13% (inactive) | –
52 | Cc1ccc(OCC(=O)c2cc(C)n(C)c2C)c([N+](=O)[O-])n1 | – | 1.45 µM (active)
53 | CC/C=C1/N=C2C(=O)N(C)C(=O)N=C2N(C)N1 | – | 0.13 µM (active)
54 | COc1ccc(OC)c2sc(N3CCN(C(=O)c4ccc([N+](=O)[O-])s4)CC3)nc12 | – | 2.59 µM (active)
55 | O=[N+]([O-])c1ccc(CSc2nnc(-c3cccnc3)o2)cc1 | – | 3.65 µM (active)
56 | COc1ccc(NC(=O)C(c2ccc(Cl)cc2)C(C)C)cn1 (stereo unspecified) | -25.3% (inactive) | –
57 | Cc1ccc(OCC(=O)N(C)CC(=O)Nc2ccc(Cl)c(C(F)(F)F)c2)c([N+](=O)[O-])n1 | – | 5.79 µM (active)
58 | Cc1nc(CS(=O)(=O)c2ccc(Cl)cc2)sc1C(=O)O | 7.64% (inactive) | –
59 | COc1cc(/C=C/c2onc(C)c2[N+](=O)[O-])cc(OC)c1OC | – | 2.05 µM (active)
60 | O=c1c([N+](=O)[O-])cc(C(F)(F)F)cn1Cc1cccc(Cl)c1 | – | 2.31 µM (active)
61 | CCCC[n+]1c(/C=C/c2c(OC)cc(OC)cc2OC)ccc2ccccc21 | -13.9% (inactive) | –
62 | Cc1ccc(N/C(C(Cl)=C(Cl)Cl)=C(/Cl)[N+](=O)[O-])c(C)c1 | – | 0.818 µM (active)
63 | Cc1nonc1OCCn1c([N+](=O)[O-])cnc1C | – | 1.16 µM (active)
64 | Nc1ccc(/C=C/c2nccc3ccccc23)cc1 | – | 3.26 µM (active)
65 | CC(=O)NC(Cc1cccc(C)c1)C(=O)NC1CCN(c2ncccc2[N+](=O)[O-])CC1 (stereo unspecified) | – | 4.6 µM (active)
66 | O=C(Nc1ccc(N2CCCCC2)cc1)c1ccc([N+](=O)[O-])o1 | – | 3.26 µM (active)
67 | Cc1ccc(-n2nnnc2CNC(=O)c2ccc([N+](=O)[O-])o2)cc1C | – | 0.918 µM (active)
68 | CC(C)(C)c1ccc2c(c1)OC(C(=O)N/N=C/c1ccc([N+](=O)[O-])o1)CO2 (stereo unspecified) | – | 0.818 µM (active)
69 | Cc1cc(C)c(-n2[nH]nnc2=S)c(C)c1 | -11.9% (inactive) | –

Row | Structure (SMILES) | activity change, negative = killing | Potency
70 | COc1ccc(CN(C(=O)CSc2nnc(-c3ccc(OC)c(OC)c3)o2)c2ccc(F)cc2)cc1 | – | 3.65 µM (active)
71 | CCOn1c(=O)c(-c2cccc([N+](=O)[O-])c2)[n+]([O-])c2ccccc21 | – | 1.03 µM (active)
72 | O=C(COc1ccc(Cl)cc1)Nc1ncc([N+](=O)[O-])s1 | – | 0.41 µM (active)
73 | O=C(Nc1nnc(-c2ccco2)o1)c1ccc([N+](=O)[O-])s1 | – | 3.65 µM (active)
74 | Clc1ccc(CSc2nc3ccncc3[nH]2)cc1 | – | 0.579 µM (active)
75 | [O-][n+]1c2ccccc2c2n1CCCN=C2c1ccc(Cl)cc1 | – | 1.3 µM (active)
76 | COc1ccc(-c2ccc([C@H]3[C@@H]4C=CCC[C@@]4(C)C(=O)N3Cc3ccccc3)c(F)c2)cc1OC | -4.14% (inactive) | –
77 | O=C(Nc1ncc([N+](=O)[O-])s1)c1cccc([N+](=O)[O-])c1 | – | 0.29 µM (active)
78 | CN1CCN(C(=O)/C=C/c2ccc([N+](=O)[O-])o2)CC1 | – | 0.818 µM (active)
79 | COc1ccc2cc(-c3cc(C(=O)OCC(=O)Nc4c(C)n(C)n(-c5ccccc5)c4=O)c4ccccc4n3)ccc2c1 | – | 0.41 µM (active)
80 | CN(C)c1ccc2nsnc2c1[N+](=O)[O-] | – | 3.65 µM (active)
81 | Cc1cc(C(=O)N/N=C/c2ccc([N+](=O)[O-])s2)n[nH]1 | – | 2.31 µM (active)
82 | CC1(C)[N+]([O-])=C2C(=[N+]([O-])C1(C)C)c1ccccc1/C2=N\O | – | 1.63 µM (active)
83 | Cc1cc(C(=O)COc2cccnc2[N+](=O)[O-])c(C)n1Cc1ccco1 | – | 0.65 µM (active)
84 | CCOC(=O)C1CCN(c2ccc([N+](=O)[O-])c(C(C)=O)c2)CC1 | – | 2.31 µM (active)
85 | O=C(O)C1CCN(c2ccccc2[N+](=O)[O-])CC1 | – | 5.79 µM (active)
86 | [O-][n+]1c2cc(C(F)(F)F)ccc2c2n1CCN=C2c1ccc(Cl)cc1 | – | 0.41 µM (active)
87 | O=C(COc1cccnc1[N+](=O)[O-])Nc1ncc(Cl)cc1Cl | – | 4.6 µM (active)
88 | Cc1cnc([N+](=O)[O-])n1CCOC(=O)c1cccc(F)c1 | – | 1.16 µM (active)
89 | COc1ccc2c3n([n+]([O-])c2c1)CCN=C3c1ccc(C)cc1 | – | 0.365 µM (active)
90 | Cc1ccc(CC(=O)Nc2ncc([N+](=O)[O-])s2)cc1 | – | 0.13 µM (active)
91 | CCCSc1nc2c(cnn2-c2ccc(C)c(C)c2)c(=O)[nH]1 | 27.7% (inactive) | –
